The supplement of paper PMC11732987, “Enantioselective OTUD7B fragment discovery through chemoproteomics screening and high-throughput optimisation” (Communications Chemistry, 2025)

Tests used:
Test in all cases: log2 ratio of Biotin-Ahx-Ub-VS probe labelling (fragment/DMSO); higher = less target engagement (more negative = stronger competition), active = hit call of the paper (q ≤ 0.05, log2 ratio ≤ -1)
Details in all cases: compound concentration: 200 uM; treatment time: 3 h
USP34 = USP34 (UniProt Q70CQ2)
Method in brief: (§1)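 HEK293T lysate in Tris/CHAPS/IGEPAL buffer with protease inhibitors (495 µg per sample) was given fragment at 200 µM or vehicle for 3 h, in triplicate. It then received Biotin-Ahx-Ub-VS at 0.5 µM final for 1 h. Labelled DUBs were NeutrAvidin-enriched, digested with LysC and trypsin, and run by diaPASEF LC-MS/MS. Values are average log2 fragment/vehicle ratios by unpaired t-test on global-median-normalised Spectronaut quantities of proteins with ≥2 unique peptides.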

USP36 = target: T1, USP36 (UniProt Q9P275)
T1 sequence (whole entry): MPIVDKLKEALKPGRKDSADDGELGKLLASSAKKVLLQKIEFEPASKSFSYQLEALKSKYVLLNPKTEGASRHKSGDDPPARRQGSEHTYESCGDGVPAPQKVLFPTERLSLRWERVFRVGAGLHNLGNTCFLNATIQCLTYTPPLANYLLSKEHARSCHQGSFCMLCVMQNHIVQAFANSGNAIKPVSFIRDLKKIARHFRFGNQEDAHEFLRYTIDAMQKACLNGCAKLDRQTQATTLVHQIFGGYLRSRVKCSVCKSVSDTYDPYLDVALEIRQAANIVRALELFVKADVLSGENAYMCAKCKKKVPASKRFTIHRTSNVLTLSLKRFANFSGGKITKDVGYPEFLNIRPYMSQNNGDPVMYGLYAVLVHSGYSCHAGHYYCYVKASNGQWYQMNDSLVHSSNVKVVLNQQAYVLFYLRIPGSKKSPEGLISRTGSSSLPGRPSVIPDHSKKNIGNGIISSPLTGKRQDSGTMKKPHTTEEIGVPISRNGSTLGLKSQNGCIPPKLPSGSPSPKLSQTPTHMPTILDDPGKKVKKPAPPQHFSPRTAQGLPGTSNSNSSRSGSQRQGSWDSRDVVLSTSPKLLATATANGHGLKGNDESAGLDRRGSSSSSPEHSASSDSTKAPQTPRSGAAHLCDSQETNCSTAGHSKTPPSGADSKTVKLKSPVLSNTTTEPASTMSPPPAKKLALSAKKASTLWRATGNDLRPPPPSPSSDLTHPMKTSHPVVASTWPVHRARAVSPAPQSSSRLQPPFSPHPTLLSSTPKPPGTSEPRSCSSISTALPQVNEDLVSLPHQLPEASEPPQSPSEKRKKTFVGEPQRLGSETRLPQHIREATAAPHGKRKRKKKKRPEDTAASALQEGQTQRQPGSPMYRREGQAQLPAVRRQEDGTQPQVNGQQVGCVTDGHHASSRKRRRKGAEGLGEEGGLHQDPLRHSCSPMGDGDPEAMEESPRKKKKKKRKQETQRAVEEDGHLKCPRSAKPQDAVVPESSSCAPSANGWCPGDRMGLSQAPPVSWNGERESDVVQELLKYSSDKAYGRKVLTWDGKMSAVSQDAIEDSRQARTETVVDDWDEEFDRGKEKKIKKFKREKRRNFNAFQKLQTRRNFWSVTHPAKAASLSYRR
Method in brief: as §1

USP38 = target: T2, USP38 (UniProt Q8NB14)
T2 sequence (whole entry): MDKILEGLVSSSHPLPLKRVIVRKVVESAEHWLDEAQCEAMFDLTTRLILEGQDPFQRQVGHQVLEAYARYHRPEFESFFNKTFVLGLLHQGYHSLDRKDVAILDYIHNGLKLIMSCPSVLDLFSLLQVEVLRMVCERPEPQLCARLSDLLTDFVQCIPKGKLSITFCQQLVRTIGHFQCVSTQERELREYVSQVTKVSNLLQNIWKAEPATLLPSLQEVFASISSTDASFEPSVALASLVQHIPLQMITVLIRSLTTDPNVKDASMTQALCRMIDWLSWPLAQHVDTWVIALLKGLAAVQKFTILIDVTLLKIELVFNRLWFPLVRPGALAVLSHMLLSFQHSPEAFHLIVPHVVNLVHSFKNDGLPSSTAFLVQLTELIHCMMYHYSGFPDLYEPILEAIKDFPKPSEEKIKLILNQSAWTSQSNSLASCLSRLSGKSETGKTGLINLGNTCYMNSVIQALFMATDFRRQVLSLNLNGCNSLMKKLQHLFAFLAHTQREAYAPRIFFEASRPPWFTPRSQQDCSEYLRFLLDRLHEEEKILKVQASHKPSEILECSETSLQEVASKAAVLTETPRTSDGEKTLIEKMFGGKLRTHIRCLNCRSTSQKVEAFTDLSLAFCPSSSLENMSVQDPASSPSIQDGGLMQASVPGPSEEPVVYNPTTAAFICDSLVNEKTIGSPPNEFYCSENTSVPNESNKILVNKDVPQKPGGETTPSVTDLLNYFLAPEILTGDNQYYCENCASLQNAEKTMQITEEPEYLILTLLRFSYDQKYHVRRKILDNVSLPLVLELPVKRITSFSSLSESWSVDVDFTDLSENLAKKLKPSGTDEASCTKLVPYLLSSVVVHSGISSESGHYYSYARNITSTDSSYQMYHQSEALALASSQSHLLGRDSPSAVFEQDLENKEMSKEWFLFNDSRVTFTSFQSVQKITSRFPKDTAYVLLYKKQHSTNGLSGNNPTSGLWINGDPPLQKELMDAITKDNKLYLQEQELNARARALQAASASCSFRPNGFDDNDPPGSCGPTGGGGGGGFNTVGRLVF
Method in brief: as §1

USP39 = target: T3, USP39 (UniProt Q53GS9)
T3 sequence (whole entry): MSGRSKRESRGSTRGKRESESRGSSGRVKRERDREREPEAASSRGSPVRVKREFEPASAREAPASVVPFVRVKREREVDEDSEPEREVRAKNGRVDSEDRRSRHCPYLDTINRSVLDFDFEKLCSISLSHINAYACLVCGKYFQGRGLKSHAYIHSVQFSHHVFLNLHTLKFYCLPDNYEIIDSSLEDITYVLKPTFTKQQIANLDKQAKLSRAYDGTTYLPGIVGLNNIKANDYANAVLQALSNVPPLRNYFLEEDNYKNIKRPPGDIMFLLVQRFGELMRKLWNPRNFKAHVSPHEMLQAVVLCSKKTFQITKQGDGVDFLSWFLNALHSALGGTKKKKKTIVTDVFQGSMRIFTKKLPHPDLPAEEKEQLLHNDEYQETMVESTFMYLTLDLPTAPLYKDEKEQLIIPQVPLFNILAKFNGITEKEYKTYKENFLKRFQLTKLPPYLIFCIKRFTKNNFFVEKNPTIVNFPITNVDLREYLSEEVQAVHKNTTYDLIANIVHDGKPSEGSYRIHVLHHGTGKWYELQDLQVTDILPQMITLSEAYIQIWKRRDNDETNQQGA
Method in brief: as §1

USP4 = target: T4, USP4 (UniProt Q13107)
T4 sequence (whole entry): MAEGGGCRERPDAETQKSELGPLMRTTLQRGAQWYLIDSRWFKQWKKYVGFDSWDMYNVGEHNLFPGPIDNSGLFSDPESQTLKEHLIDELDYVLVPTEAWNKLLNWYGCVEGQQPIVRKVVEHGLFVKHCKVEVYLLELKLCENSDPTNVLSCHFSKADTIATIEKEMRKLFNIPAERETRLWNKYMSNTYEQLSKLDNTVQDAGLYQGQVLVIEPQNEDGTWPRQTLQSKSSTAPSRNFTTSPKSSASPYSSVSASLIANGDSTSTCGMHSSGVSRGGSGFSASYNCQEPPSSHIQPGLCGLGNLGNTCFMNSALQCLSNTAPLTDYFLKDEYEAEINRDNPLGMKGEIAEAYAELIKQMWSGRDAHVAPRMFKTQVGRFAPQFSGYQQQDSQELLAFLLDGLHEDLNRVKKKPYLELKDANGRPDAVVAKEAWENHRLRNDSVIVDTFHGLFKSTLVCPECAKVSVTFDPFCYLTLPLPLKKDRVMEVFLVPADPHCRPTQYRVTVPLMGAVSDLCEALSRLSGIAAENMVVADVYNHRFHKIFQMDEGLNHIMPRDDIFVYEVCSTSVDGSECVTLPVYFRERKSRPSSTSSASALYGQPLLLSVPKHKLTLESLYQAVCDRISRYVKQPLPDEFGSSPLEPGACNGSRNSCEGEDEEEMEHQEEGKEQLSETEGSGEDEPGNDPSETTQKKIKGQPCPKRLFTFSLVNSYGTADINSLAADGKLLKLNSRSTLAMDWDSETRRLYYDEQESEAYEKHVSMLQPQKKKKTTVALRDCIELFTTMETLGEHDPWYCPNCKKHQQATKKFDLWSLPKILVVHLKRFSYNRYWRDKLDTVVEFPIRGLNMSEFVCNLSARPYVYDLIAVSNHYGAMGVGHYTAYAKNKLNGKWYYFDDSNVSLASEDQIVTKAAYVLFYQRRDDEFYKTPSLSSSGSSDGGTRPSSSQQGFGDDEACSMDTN
Method in brief: as §1

Measured: log2 ratio of Biotin-Ahx-Ub-VS probe labelling

USP34, sequence (Q70CQ2 whole entry, the tested form may be a part): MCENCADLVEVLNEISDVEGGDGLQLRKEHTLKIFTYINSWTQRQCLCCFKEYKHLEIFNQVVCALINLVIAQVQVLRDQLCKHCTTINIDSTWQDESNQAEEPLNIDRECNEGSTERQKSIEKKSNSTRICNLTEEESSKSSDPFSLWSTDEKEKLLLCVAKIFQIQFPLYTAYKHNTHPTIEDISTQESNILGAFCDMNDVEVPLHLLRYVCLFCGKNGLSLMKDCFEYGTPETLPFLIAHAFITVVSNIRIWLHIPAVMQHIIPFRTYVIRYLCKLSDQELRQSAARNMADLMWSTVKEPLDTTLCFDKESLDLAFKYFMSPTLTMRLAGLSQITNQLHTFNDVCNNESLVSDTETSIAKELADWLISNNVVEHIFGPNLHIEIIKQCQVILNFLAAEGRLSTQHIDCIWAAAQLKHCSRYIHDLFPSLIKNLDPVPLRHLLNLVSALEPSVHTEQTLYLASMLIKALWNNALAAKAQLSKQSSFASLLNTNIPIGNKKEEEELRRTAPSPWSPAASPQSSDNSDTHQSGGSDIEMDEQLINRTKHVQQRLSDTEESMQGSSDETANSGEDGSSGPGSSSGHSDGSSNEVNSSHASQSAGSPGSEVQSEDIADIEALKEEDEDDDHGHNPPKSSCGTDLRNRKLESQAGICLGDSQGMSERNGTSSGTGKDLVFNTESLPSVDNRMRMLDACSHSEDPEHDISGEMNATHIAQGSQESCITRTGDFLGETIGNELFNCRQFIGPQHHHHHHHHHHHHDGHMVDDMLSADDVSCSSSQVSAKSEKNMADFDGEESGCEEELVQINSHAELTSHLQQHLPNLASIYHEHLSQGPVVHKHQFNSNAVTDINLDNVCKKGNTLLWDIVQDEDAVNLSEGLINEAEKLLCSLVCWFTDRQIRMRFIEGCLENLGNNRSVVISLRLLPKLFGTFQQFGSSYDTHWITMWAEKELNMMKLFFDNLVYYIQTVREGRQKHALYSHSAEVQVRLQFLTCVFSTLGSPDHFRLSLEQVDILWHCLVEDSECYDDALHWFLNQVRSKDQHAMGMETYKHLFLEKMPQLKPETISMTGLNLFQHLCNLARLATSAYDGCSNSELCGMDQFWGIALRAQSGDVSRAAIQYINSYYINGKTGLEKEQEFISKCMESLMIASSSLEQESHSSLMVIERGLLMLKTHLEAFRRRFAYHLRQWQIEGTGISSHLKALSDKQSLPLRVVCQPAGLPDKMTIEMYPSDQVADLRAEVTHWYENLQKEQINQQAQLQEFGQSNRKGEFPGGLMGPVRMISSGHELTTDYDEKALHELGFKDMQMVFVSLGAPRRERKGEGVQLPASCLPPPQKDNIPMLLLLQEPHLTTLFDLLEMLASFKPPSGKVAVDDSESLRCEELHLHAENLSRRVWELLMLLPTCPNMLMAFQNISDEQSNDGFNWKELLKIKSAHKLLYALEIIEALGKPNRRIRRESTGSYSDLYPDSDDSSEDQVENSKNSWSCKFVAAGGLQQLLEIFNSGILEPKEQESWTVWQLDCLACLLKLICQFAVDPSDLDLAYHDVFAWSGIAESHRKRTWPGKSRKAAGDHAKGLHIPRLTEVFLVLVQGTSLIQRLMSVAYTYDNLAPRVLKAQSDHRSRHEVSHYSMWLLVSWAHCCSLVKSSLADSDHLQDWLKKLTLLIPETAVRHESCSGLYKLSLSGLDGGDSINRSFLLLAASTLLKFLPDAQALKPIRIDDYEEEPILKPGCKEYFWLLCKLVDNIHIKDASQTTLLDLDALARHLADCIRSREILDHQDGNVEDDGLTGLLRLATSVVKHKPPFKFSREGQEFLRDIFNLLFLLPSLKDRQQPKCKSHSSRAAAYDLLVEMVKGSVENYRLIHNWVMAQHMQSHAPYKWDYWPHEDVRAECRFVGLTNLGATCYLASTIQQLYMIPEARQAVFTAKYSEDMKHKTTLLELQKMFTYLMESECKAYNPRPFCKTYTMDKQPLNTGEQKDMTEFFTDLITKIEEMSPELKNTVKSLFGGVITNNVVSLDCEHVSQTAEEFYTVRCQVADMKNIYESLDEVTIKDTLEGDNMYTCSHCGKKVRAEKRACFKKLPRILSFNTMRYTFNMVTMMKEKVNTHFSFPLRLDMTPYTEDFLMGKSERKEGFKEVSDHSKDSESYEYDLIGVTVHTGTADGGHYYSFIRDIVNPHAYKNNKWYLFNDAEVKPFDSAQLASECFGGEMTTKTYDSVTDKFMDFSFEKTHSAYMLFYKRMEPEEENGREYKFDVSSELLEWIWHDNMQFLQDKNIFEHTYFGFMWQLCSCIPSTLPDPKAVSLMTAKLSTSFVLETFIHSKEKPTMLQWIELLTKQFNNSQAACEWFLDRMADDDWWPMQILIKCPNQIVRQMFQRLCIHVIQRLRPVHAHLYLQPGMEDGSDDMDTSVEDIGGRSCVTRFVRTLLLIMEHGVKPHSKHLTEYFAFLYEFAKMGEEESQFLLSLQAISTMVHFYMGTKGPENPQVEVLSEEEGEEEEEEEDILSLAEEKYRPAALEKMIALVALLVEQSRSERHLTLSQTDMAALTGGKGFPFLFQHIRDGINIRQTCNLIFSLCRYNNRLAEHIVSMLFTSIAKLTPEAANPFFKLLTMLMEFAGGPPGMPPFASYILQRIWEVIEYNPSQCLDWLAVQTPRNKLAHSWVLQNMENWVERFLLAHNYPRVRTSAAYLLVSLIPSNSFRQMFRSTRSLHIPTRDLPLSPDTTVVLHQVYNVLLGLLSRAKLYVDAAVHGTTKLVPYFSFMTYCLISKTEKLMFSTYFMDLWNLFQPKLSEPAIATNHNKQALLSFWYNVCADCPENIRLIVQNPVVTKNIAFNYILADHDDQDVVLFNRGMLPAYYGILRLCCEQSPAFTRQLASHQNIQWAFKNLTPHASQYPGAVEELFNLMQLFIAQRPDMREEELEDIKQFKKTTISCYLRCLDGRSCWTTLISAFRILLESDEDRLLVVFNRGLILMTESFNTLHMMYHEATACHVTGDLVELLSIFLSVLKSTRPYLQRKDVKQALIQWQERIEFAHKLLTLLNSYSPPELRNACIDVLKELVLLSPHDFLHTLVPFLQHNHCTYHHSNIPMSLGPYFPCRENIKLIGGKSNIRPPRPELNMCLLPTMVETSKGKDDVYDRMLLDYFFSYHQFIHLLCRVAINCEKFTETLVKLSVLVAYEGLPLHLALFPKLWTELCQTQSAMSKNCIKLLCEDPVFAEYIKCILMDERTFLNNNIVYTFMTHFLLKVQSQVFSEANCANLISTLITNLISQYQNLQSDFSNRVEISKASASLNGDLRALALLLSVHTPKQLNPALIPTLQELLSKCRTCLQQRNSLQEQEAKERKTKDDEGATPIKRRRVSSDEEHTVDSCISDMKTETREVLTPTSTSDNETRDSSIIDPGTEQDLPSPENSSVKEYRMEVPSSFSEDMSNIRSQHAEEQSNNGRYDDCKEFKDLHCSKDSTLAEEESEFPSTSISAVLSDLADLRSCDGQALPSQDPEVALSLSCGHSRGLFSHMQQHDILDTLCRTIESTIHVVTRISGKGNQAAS

CN1C(=O)c2ccc(NC(=O)CCl)cc2C1=O
inactive: USP34 -0.233 | USP36 0.0568 | USP38 -0.169 | USP39 0.16 | USP4 -0.181
